AMA1 RON2 block – AMA1-RON2 (P. falciparum) interaction inhibition | AlphaScreen AMA1-biotinylated RON2 peptide binding | Potency, µM (top dose mostly 58.2 µM), inactives show at the highest dose activity change, negative = inhibition, actives largely listed as inhibitors | 0.2% of 360,000 active; active = well fitted inhibition curve with a large enough effect; inconclusive = small, poorly fitted or top-dose-only effect; inactive = no such curve, though single readings can be large or run the other way;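 also: potency is read from the fitted curve at half-maximal effect; 0% = vehicle wells and -100% = peptide control; nearly all actives have a fitted effect of over 45% in size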
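AMA1 (3D7) with his tag at 25 nM final met compounds first, then biotinylated RON2 peptide at 25 nM; detection used donor plus acceptor beads, 10 µg/mL apiece, read by AlphaScreen after 30 min at room temperature.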
Shiga toxin inh – Shiga toxin inhibition | Vero cells, Shiga toxin protein synthesis inhibition reporter | AID 2315 | inhibition, % at 38.7 µM | 9.2% of 290,000 active; in the data active = inhibition mostly above about 28%, no sharp cut-off; inactive = mostly below about 43%; also: 0% is about no effect
Lassa entry inh – inhibitors of Lassa virus binding or cell entry. Potency, µM (doses to about 37.9 µM), for the others: at the top dose activity change, negative = inhibition, hits mostly inhibitors. Lassa virus pseudotype entry inhibition, cell reporter. 1.2% of 300,000 active; calls by dose curve; tested in HEK293 cells; also: potency is read from the fitted curve at half-maximal effect; % is scaled to controls: 0 for no effect and ±100 for the full control effect; nearly all actives have a fitted effect of over 50% in size
Cycloheximide cs – affects cycloheximide protein synthesis inhibition readout, counter-screen; cell reporter, cycloheximide protein synthesis inhibition counterscreen; max response, %; 12% of 300,000 active; in the data active = max response mostly above about 13%, no sharp cut-off; inactive = mostly below about 14%; also: read at 38.3 µM for the half of the compounds with a filed dose; 0% is about no effect
MARV entry inh – blocks Marburg virus binding to or entry into cells. Potency, µM (doses to about 37.8 µM), for inactives: top-dose activity change, negative = inhibition, most hits filed as inhibitors. Marburg virus pseudotyped entry inhibition, cell reporter. 1.8% of 300,000 active; calls by dose curve; tested in HEK293 cells; also: potency is read from the fitted curve at half-maximal effect; % is scaled to controls: 0 for no effect and ±100 for the full control effect
* = called active by the depositor; u = inconclusive; x = no result given; [ ] = another dose, or the depositor's remark. Shown is part of a subset that was picked to be rich in hits.

SMILES	AMA1 RON2 block	Shiga toxin inh	Lassa entry inh	Cycloheximide cs	MARV entry inh
COc1cc(/C=C2\CC(C(C)(C)C)C/C(=C\c3cc(OC)c(OC)c(OC)c3)C2=O)cc(OC)c1OC (stereo not given)	u	34	x	9	x
Cc1nn(C)c(C)c1/C=C/C(=O)c1cccs1	u	x	0%	x	5%
CC1CCCC(C)N1C(=O)COC(=O)c1cccnc1Cl (stereo not given)	-4%	x	x	x	x
CC/C(=N/Nc1ccccc1)c1cnnc(-c2ccccc2)n1	-2%	12	15%	4	1%
CC[C@H](C)[C@H](NC(N)=O)C(=O)Nc1ccc2c(c1)OCO2	-5%	6	12%[46.1 µM]	7	-4%[46.1 µM]
CC(=O)/C(=N/Nc1ccccc1[N+](=O)[O-])N1CCCc2ccccc21	8.9µM*	21	u	9	-18%[46.1 µM]
Cc1nc(Nc2ccc(S(N)(=O)=O)cc2)sc1-c1ccccc1	-25%	47	-9%[46.1 µM]	31*	u
Cc1ccc(CN2CCSc3ccc(C(=O)NCc4ccc(OC(C)C)cc4)cc32)cc1	x	x	x	x	-12%[46.1 µM]
COc1ccc(/C=C2/CCCC(CN(C)C)C2=O)cc1 (stereo not given)	-21%	x	-13%	x	-16%
Clc1cccc(Cl)c1CO/N=C/c1c(-c2ccccc2)nc2n1CCS2	0%	-7	u	-2	21µM*
O=S(=O)(NCc1ccccc1Br)c1cccs1	6%	-5	12%	11*	u
COc1ccc2nc(NC(=O)C3CC(=O)N(c4ccccc4)C3)sc2c1 (stereo not given)	-1%	-7	10%	10	-13%[46.1 µM]
CN1CCN(C(=O)c2cc3ccccc3oc2=O)CC1	-6%	-6	-1%	13*	-4%[46.1 µM]
CCN(CC)C(=S)SCC(=O)c1ccc(F)cc1	47%	60*	-15%	40*	u
CS(=O)(=O)N(CC(=O)Nc1ccccc1F)C1CCCCC1	-2%	x	x	-2	x
CCN(CCCNC(=O)c1cc2cc3ccc(OC)cc3nc2s1)c1cccc(C)c1	x	x	-13%[46.1 µM]	x	-34%[46.1 µM]
O=C(N/N=C\c1cccc(OC(=O)c2ccco2)c1)c1ccc2c(c1)OCO2	3%	50*	15µM*	32*	u
Cc1ccc(N2C(=O)CC(c3c[nH]c4ccccc34)C2=O)cc1 (stereo not given)	-4%	20	14%[46.1 µM]	15	7%[46.1 µM]
CCN(CC)S(=O)(=O)c1cc(OC)c(Cl)cc1Cl	13%	-2	-22%	28*	-22%
COc1ccc(CCNC(=O)CN(c2ccc(C)cc2)S(=O)(=O)c2ccc(OC)cc2)cc1	x	x	-9%[46.1 µM]	x	1%[46.1 µM]
CCCCOc1ccc(S(=O)(=O)Nc2cccc(-c3ccc(N4CCOCC4)nn3)c2)cc1	x	x	-9%[46.1 µM]	x	x
O=C(Cc1ccccc1)NCC1COc2ccccc2O1 (stereo not given)	17%	x	-2%	x	-26%
C/C(=N\NC(=O)c1ccccc1)c1c(C)[nH]n(-c2ccccc2)c1=O	94%	61*	-15%[46.1 µM]	49*	u
O=C(c1ccccc1-c1nc2ccccc2[nH]1)N1CCCCC1	7%	2	-20%	1	u
COCCNC(=O)C1(C)CCCN(C(=O)c2ccc(N(C)C)cc2)C1 (stereo not given)	3%	x	x	x	x
SMILES	AMA1 RON2 block	Shiga toxin inh	Lassa entry inh	Cycloheximide cs	MARV entry inh
CCC(C)NC(=O)CCC(=O)N1Cc2ccccc2Oc2ncccc21 (stereo not given)	x	x	3%[46.1 µM]	x	x
CC1(C)CC(=O)C/C(=N\NC(=O)C2CC2c2ccccc2)C1 (stereo not given)	59%	44*	x	3	x
Nn1c(SCc2ccc(F)cc2)nnc1-c1ccccn1	u	68*	u	34*	30%[46.1 µM]
O=C1c2[nH]nc(-c3ccccc3O)c2C(c2ccc(Cl)cc2)N1Cc1ccco1 (stereo not given)	x	x	u	x	-23%[46.1 µM]
Cc1ccc(NC(=O)Cc2ccsc2)cc1Cl	6%	56*	x	25*	x
Cc1ccc(OCCOCCn2c(-c3ccc(Cl)cc3)nc3ccccc3c2=O)cc1	x	x	-8%[46.1 µM]	x	2%[46.1 µM]
Cc1ccc(C(=O)N/N=C\c2ccc([N+](=O)[O-])s2)cn1	16%	-13	u	-2	14%
CCc1noc(C)c1C(=O)OCC(=O)Nc1nc(-c2ccc(F)c(F)c2)cs1	0%	x	u	x	u
O=C(CSc1nc2ccc(Nc3nc(N4CCOCC4)nc(N4CCOCC4)n3)cc2s1)Nc1ccccc1F	-7%	-2	x	1	x
C=CCn1c(SCC(=O)N2CCOCC2)nc2scc(-c3ccco3)c2c1=O	-29%	-3	10µM*	-2	-13%
CCCOc1ccc(-c2nc(OCC)c3ccccc3n2)cc1	2%	32*	-7%	11	3%
Cc1cc2cc(CNC(=O)c3cccs3)ccc2n1C	-19%	56*	0%	38*	22%
O=C(Nc1ccc(C(=O)OC2CCCCC2)cc1)c1ccncc1	5%	7	u	12	u
Nc1nnc(-c2cc3ccccc3oc2=O)s1	-2%	152*	1%	44*	u
O=C(NCCc1ccccc1)c1ccc(=O)[nH]c1	-17%	57*	26%	26	-1%
COc1cccc(-c2nn(-c3ccccc3)cc2/C=C(/NC(=O)c2ccccc2)C(=O)O)c1	13%	3	1%	-2	0%[46.1 µM]
CN(C)CCCN(C(=O)c1ccc([N+](=O)[O-])o1)c1nc2cc3c(cc2s1)OCO3	-5%	60*	x	55*	x
C/C(CC(=O)Nc1ccccn1)=N\NC(=O)c1cccc(C)c1	32%	40*	1%	21*	26%[46.1 µM]
N#C/C(=C/c1ccc(O)c([N+](=O)[O-])c1)C(=O)Nc1ccccc1	71%	51*	-7%[46.1 µM]	27*	2.5µM*
NC(=O)c1ccc(OCC2CCCO2)cc1 (stereo not given)	12%	-6	u	9	5%[46.1 µM]
Fc1cccc(F)c1-c1nc(-c2ccc(Cl)cc2)no1	18%	63*	17%[46.1 µM]	56*	u
CCCNC(=O)C(Cc1ccccc1)NS(=O)(=O)c1ccc2c(c1)c(=O)n(C)c(=O)n2C (stereo not given)	-1%	-12	26%[46.1 µM]	-5	24%[46.1 µM]
CCCCCc1cc(=O)oc2c(C(CCN3CCCC3)c3ccc(N(C)C)cc3)c(OC)cc(OC)c12 (stereo not given)	8.9µM*	-8	x	-5	x
Cc1cccc(NC(=O)C(Cc2ccccc2)n2cccc2)c1C (stereo not given)	x	x	x	x	0%[46.1 µM]
O=C(CSc1nc2ccccc2o1)NCC1CCCO1 (stereo not given)	0%	x	u	x	10%
SMILES	AMA1 RON2 block	Shiga toxin inh	Lassa entry inh	Cycloheximide cs	MARV entry inh
COc1ccc(Nc2cc(C)nc(NCc3ccccc3)n2)cc1	u	22	u	1	u
CC1CC1C(=O)NCCc1ccc(Cl)cc1 (stereo not given)	6%	27	26%	17	u
CCn1c(COc2ccccc2)nc2ccccc21	15%	36*	25%	24*	-1%
CCCN(C(=O)CSc1nnc(-c2ccncc2)n1CCC)c1c(N)n(Cc2ccccc2)c(=O)[nH]c1=O	-1%	x	x	x	x
CCOC(=O)c1cn2nc(N3CCCC3)ccc2n1	-16%	-11	1.4µM*	8	3.5µM*
Cc1nc(-c2ccc(-c3ccon3)s2)no1	-13%	53*	10%	21*	10%
C/C(=N\NC(=O)c1cccs1)c1ccc2c(c1)OCO2	61%	117*	11%[46.1 µM]	64*	u
